Results taken from PubChem BioAssay.
Activity calls are given as the source filed them.

Test: yeast growth modulation, basal conditions, primary screen, YJM789 clinical isolate, OD600, 24 h (AID 1089);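 further: growth of clinical yeast isolate S. cerevisiae YJM 789 seeded 1000 cells per well; test concentration not given here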
Conditions: S. cerevisiae YJM789 growth, higher = more signal, called active from +8 up or from −8 down

z-score, inactive:
CCOC(=O)[C@H](CC(C)C)NC(=O)CCC1CC(OC(=O)NCc2cccc3ccccc23)CC2(CCCC(COC(=O)NCC3CCCCC3)O2)O1 (stereo not given in full) -0.402
Cc1cc2c(c(=O)o1)[C@@H](O)[C@H]1O[C@H]1C2=O 0.112
Cc1ccc(S(=O)(=O)NC(CCc2ccccc2)CC(=O)C(C)(C)C)cc1 (stereo not given) -1.18
C[C@@H](c1ccccc1)N1C(=O)[C@H]2[C@H]3[C@H](O)[C@H](O)CC(=NO[C@@H]4O[C@H](CO)[C@@H](O)[C@H](O)[C@H]4O)[C@@H]3CC[C@H]2C1=O 0.114
CCN1C(=O)[C@@H]2[C@H]3C(=CC[C@@H]2C1=O)C1(OCCCO1)[C@H]1O[C@H]1[C@H]3O 1.17
CCOC(=O)[C@H](CC(C)C)NC(=O)CCC1CC(OC(=O)NCc2cccc3ccccc23)CC2(CCCC(COC(=O)NCCCN3CCCC3=O)O2)O1 (stereo not given in full) -0.139
CC(=O)OC[C@H]1OC(ON=CC[C@@H]2C=C[C@H](OC(C)=O)[C@@H](COC(C)=O)O2)[C@H](OC(C)=O)[C@@H](OC(C)=O)[C@@H]1OC(C)=O (stereo not given in full) -0.763
COc1ccc(O[C@@H]2[C@H](O)CO[C@@H]2C=Cc2ccccc2)cc1 -0.565
O=C1[C@H]2[C@H]3[C@H](O)[C@H](O)CC(=NOC[C@@H](O)COCc4ccco4)[C@H]3CC[C@H]2C(=O)N1C[C@@H]1CCCO1 -0.193
CC(C)=CCCC(C)=CCON=C1C[C@@H](O)[C@@H](O)[C@@H]2[C@@H]3C(=O)N(C(C)(C)C)C(=O)[C@@H]3CC[C@@H]12 0.286
C#CCCCON=C1C[C@@H](O)[C@@H](O)[C@@H]2[C@@H]3C(=O)N(CCC(=O)OCC)C(=O)[C@@H]3CC[C@H]12 -1.64
C[C@H]1CC[C@H]2C(=O)O[C@H](COc3ccc(C(C)(C)C)cc3)CN2[C@@H]1c1ccc(Br)cc1 -0.364
CC(C)=CCCC(C)=CCON=C1C[C@@H](O)[C@@H](O)[C@@H]2[C@@H]3C(=O)N(c4cccc(Oc5ccccc5)c4)C(=O)[C@@H]3CC[C@@H]12 0.164
COc1ccc(O[C@H]2C=C[C@@H](c3ccccc3)O[C@@H]2COC(=O)CCC(C)=NOC(C)CN2CCCc3nc(C)c(C)cc32)cc1 (stereo not given in full) 0.194
COC(=O)[C@H](C)NC(=O)CCC1CC(OC(=O)NCc2cccc3ccccc23)CC2(CCCC(COC(=O)NCC(c3ccccc3)c3ccccc3)O2)O1 (stereo not given in full) -0.797
C=COC[C@@H]1CN2[C@@H](CC[C@@H](C)[C@@H]2c2ccc(Br)cc2)C(=O)O1 -0.872
CCOC(=O)[C@H](CC(C)C)NC(=O)CCC1CC(OC(=O)NCc2cccc3ccccc23)CC2(CCCC(COC(=O)NCCC(C)C)O2)O1 (stereo not given in full) -3.9
CCOC(=O)[C@H](Cc1ccccc1)NC(=O)CCC1CC(OC(=O)NCCc2ccc(F)cc2)CC2(CCCC(COC(=O)NCCc3ccccc3OC)O2)O1 (stereo not given in full) -0.053
CO[C@H](C1CCCCC1)[C@H](C)C=CCC(=O)OCCCc1ccccc1 1.37
O=C1C[C@@H](O)[C@@H](O)[C@@H]2[C@@H]3C(=O)N(Cc4ccccc4)C(=O)[C@@H]3CC[C@@H]12 -0.365
CCN1C(=O)[C@H]2[C@H]3[C@H](O)[C@H](O)CC(=NOCC(C)C)[C@@H]3CC[C@H]2C1=O -0.132
COC(=O)CC=C[C@@H](C)[C@@H](C=NOC[C@H]1O[C@H](c2ccccc2)C=C[C@@H]1Oc1ccc(OC)cc1)OC -0.337
CC(CCN1CCc2nc(-c3ccccc3)c(-c3ccccc3)cc2C1)=NOC[C@@H](O)[C@H]1O[C@@H]2OC(C)(C)O[C@@H]2[C@H]1O -0.987
O=C(NN=C1C[C@@H](O)[C@@H](O)[C@@H]2[C@@H]3C(=O)N(C4CCCCC4)C(=O)[C@@H]3CC[C@@H]12)OCc1ccccc1 0.313
COc1ccc(O[C@H]2C=C[C@@H](c3ccccc3)O[C@@H]2CON=C(C)CCC(=O)OC[C@H]2O[C@H](c3ccccc3)C=C[C@@H]2Oc2ccc(OC)cc2)cc1 0.76
